What follows are molecules tested on Trichuris muris adult worms (assay: mean motility score (Paragon pixel variance) of adult worms (arbitrary units); higher = more motile worms, i.e. less anthelmintic effect; extreme values may be limits of the assay). Conditions: 100 µM; 24 h.
How it was run: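 Single adult Trichuris muris worms, recovered from infected NOD SCID mice, were exposed to drug at 100 μM (1% v/v DMSO) in 100 μL RPMI-1640 with antibiotics in 96-well plates for 24 h at 37°C and 5% CO2. The plates were then filmed on an automated phenotyping platform. The motility score was calculated through Paragon pixel-variance analysis and averaged across replicate wells, with three worms in three wells per drug on three separate occasions.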
`O=C(O)COc1ccc(C(=O)c2cccs2)c(Cl)c1Cl` [ticrynafen] gave a mean motility score of 3440.
Work on `C[C@](N)(Cc1ccc(O)c(O)c1)C(=O)O` [methyldopa] yielded a mean motility score of 4060.
`Cl.N=C(N)NC(=O)c1nc(Cl)c(N)nc1N` [amiloride hydrochloride] gave a mean motility score of 2260.
With `N=C(N)NCCC[C@H](N)C(=O)O` [arginine] the mean motility score was 2980.
`CN1CCCN=C1COC(=O)C(O)(c1ccccc1)C1CCCCC1.Cl` (stereo not given) [oxyphencyclimine hydrochloride] was tested, and the mean motility score was 3070.
`CCN(CC)C(C)CN1c2ccccc2Sc2ccccc21.Cl` (stereo not given) [ethopropazine hydrochloride] gave a mean motility score of 114.
With `COc1cc(C(C)=O)ccc1OCCCN1CCC(c2noc3cc(F)ccc23)CC1` [iloperidone] the mean motility score was 1950.
In the case of `CCOc1ccccc1OCCN[C@H](C)Cc1ccc(OC)c(S(N)(=O)=O)c1.Cl` [tamsulosin hydrochloride], the mean motility score is reported as 2890.
`FC(F)(F)C(F)(F)C(F)(F)C(F)(F)C(F)(F)C(F)(F)C(F)(F)C(F)(F)Br` [perflubron] showed a mean motility score of 1630.
Molecule `CN(C)[C@@H]1C(O)=C(C(N)=O)C(=O)[C@@]2(O)C(O)=C3C(=O)c4c(O)cccc4[C@@](C)(O)[C@H]3[C@H](O)[C@@H]12` [oxytetracycline] has a mean motility score of 2120.
`COc1c2ccoc2cc2oc(=O)ccc12` [bergapten] gave a mean motility score of 3090.
Molecule `CCN1CC(CCN2CCOCC2)C(c2ccccc2)(c2ccccc2)C1=O.Cl` (stereo not given) [doxapram hydrochloride] has a mean motility score of 1820.
`CC(C)(Oc1ccc(C2CC2(Cl)Cl)cc1)C(=O)O` (stereo not given) [ciprofibrate] showed a mean motility score of 2070.
With `CC(=O)Oc1ccc(C(c2ccc(OC(C)=O)cc2)c2ccccn2)cc1` [bisacodyl] the mean motility score was 2870.
In the case of `NNc1nncc2ccccc12` [hydralazine], the mean motility score is reported as 1960.
`COc1cc(N)c(Cl)cc1C(=O)NC1CCN(CCCOc2ccc(F)cc2)CC1OC.O` (stereo not given) [cisapride monohydrate] was tested, and the mean motility score was 2840.
`CCC(C)n1ncn(-c2ccc(N3CCN(c4ccc(OC[C@H]5CO[C@](Cn6cncn6)(c6ccc(Cl)cc6Cl)O5)cc4)CC3)cc2)c1=O` (stereo not given in full) [itraconazole] was tested, and the mean motility score was 1700.
`NC(=O)c1ncn([C@@H]2O[C@H](CO)[C@@H](O)[C@H]2O)c1O` [mizoribine] showed a mean motility score of 2990.
`CCCNCC(O)COc1ccccc1C(=O)CCc1ccccc1` (stereo not given) [propafenone] was tested, and the mean motility score was 1050.
`Cc1c(N(C)C)c(=O)n(-c2ccccc2)n1C` [aminopyrine] showed a mean motility score of 2250.
For `O=C1c2ccccc2C(=O)C1c1ccccc1` [phenindione], the mean motility score was 4420.
With `N[C@@H](CCC(=O)O)C(=O)O` [L-glutamate] the mean motility score was 3930.
Work on `CNCCC=C1c2ccccc2CCc2ccccc21` [nortriptyline] yielded a mean motility score of 911.
Work on `CN1CCCC(n2nc(Cc3ccc(Cl)cc3)c3ccccc3c2=O)CC1.Cl` (stereo not given) [azelastine hydrochloride] yielded a mean motility score of 396.
In the case of `CC(=O)O[C@]1(C(C)=O)CC[C@H]2[C@@H]3C=C(Cl)C4=CC(=O)CC[C@]4(C)[C@H]3CC[C@@]21C` [chlormadinone acetate], the mean motility score is reported as 2750.
Molecule `CN/C(=C\[N+](=O)[O-])NCCSCc1csc(CN(C)C)n1` [nizatidine] has a mean motility score of 3800.
In the case of `CCCCC1=NC2(CCCC2)C(=O)N1Cc1ccc(-c2ccccc2-c2nn[nH]n2)cc1` [irbesartan], the mean motility score is reported as 2360.
Work on `CN1CCc2cccc3c2[C@H]1Cc1ccc(O)c(O)c1-3` [apomorphine] yielded a mean motility score of 2320.
For `N[C@@H](Cc1cc(I)c(Oc2ccc(O)c(I)c2)c(I)c1)C(=O)O` [liothyronine], the mean motility score was 1020.
`CNC(=O)c1ccccc1Sc1ccc2c(/C=C/c3ccccn3)n[nH]c2c1` [axitinib] showed a mean motility score of 2490.
In the case of `C#CCN(C)Cc1ccccc1` [pargyline], the mean motility score is reported as 2290.
`CC1(C)O[C@@H]2C[C@H]3[C@@H]4C[C@H](F)C5=CC(=O)C=C[C@]5(C)[C@@]4(F)[C@@H](O)C[C@]3(C)[C@]2(C(=O)CO)O1` [fluocinolone acetonide] was tested, and the mean motility score was 2800.
`Cl.Fc1ccc([C@@H]2CCNC[C@H]2COc2ccc3c(c2)OCO3)cc1` [paroxetine hydrochloride] showed a mean motility score of 1300.
`COc1ccccc1O` [guaiacol] was tested, and the mean motility score was 2150.
`CN(C)CC[C@@H](c1ccc(Cl)cc1)c1ccccn1.O=C(O)/C=C\C(=O)O` [dexchlorpheniramine maleate] was tested, and the mean motility score was 1140.
